The test deals with alpha-synuclein (aSyn) WT (human, UniProt P37840 1-140). Nature of the test: RNA Bind-n-Seq. Particulars: ssRNA.
The sequence GCGGGAUGGGGG came in with a binding signal of 43.8 enrichment score. The same measure for GUGGGGAGGAAG: 46.4 enrichment score. The same measure for GGCGGGCGGAGG: 49.1 enrichment score; for UGAGUGGGUGGU: 43.8 enrichment score. On to GGAGGUAGGGAG, for which the binding signal was 43.8 enrichment score. Sequence AGGGGGGAGCAG displayed a binding signal of 49.1 enrichment score. On to GGGCUGGGAGUG, for which the binding signal came out at 41.1 enrichment score. In the case of GCGGGCAGGUGG, the binding signal amounted to 43.8 enrichment score. The figure for GGAGGUGGUGGA is 46.4 enrichment score. Take GGGAGCGGGGGA: the binding signal stood at 46.4 enrichment score. The figure for CGGAGGUGGGUG is 41.1 enrichment score; for UGGGGAGUGGGU it is 51.8 enrichment score; for GUGGGUGUGGUA it is 41.1 enrichment score. The sequence AGGGGGAUGUGG came in with a binding signal of 54.6 enrichment score. In the case of GUGUGGCGGAGG, the binding signal was 46.4 enrichment score. In turn, GGGCAGUGGAGG yielded a binding signal of 54.6 enrichment score.

CGGGUGGGAUGG: the binding signal worked out at 43.8 enrichment score. GGAUGGUUGGUG gave a binding signal of 54.6 enrichment score. The same measure for GUGUGGGGGCAG: 43.8 enrichment score; for GUGCGGGGGGGC: 43.8 enrichment score; for GGUGGGUUUGGG: 65.9 enrichment score. Sequence UGGGGUAUUGGG had a binding signal of 43.8 enrichment score. For UGGGGUGGGAGU, the binding signal was 46.4 enrichment score. The sequence GGAGGAAGGGGA had a binding signal of 41.1 enrichment score. AGUUGGUGGUGG came in with a binding signal of 46.4 enrichment score. GGUGUGGGUGUG: the binding signal is 51.8 enrichment score.

In turn, UGGGAGGGGAGU yielded a binding signal of 43.8 enrichment score.

Turning to GGGGGUGGCAGA, the binding signal was 43.8 enrichment score.

Consider UGGAUGGCGGGG, for which the binding signal worked out at 43.8 enrichment score. In the case of GAGGUGGUAGGG, the binding signal stood at 57.4 enrichment score. As for GCGGGGGGGCUG, the binding signal came out at 43.8 enrichment score. On to GGGUGGGCGGGG, for which the binding signal turned out to be 96 enrichment score. In the case of GGUAGGCUGUGG, the binding signal turned out to be 49.1 enrichment score.
